# Assay outcomes from PubChem BioAssay.
# Hits are enriched below; roughly 19% of the tested compounds scored in any of these assays.
# IL1B secr inh – inflammasome signaling inhibition, IL-1 beta readout; THP-1 LPS/ATP IL-1B secretion, AlphaLISA, 16 h; active compounds read low; activity change, % at 57.5 µM; hit rate 4.7% among 360,000; in the data active means activity change below about -50%; inconclusive means mostly about -30% to -49%
#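 Secreted IL-1B measured by AlphaLISA bead assay after 16 h compound exposure of THP-1 cells; compounds (final up to 57.5 uM) added 1 h before LPS (250 ng/mL) and ATP (1.25 mM) stimulation; lower signal means less secretion.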
# HT1080 IDH1KD tx – kills HT-1080 cells with IDH1 knockdown. HT-1080 IDH1 knockdown viability, ATP luminescence, 48 h. AID 686971. Potency, µM (highest dose often 46.1 µM), for the others: at the top dose activity, negative = toxicity, actives largely listed as cytotoxic. hit rate 2% among 360,000;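 further: potency means the concentration at half of the fitted maximal effect; 0% = DMSO wells and -100% = cell-free medium wells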
#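 Luminescent ATP read-out (CellTiter-Glo, 10 min at room temperature) after 48 h compound exposure at 37 °C gave viability of IDH1-knockdown HT-1080 cells. Activity was normalised to DMSO and cell-free wells, then fitted as concentration-response curves.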
# TDP1 cell CPT – growth inhibition of DT40 Tdp1-/-;hTDP1 cells with camptothecin (screen for TDP1 inhibitors). chicken DT40 Tdp1-/-;hTDP1 cells + 20 nM CPT, ATP luminescence, 48 h. Potency, µM (doses to about 46.2 µM), without a hit: at the top dose activity change, negative = growth inhibition, actives largely listed as inhibitors. hit rate 12% among 420,000. AID 686979; further: potency means the concentration at half of the fitted maximal effect; nearly all actives have a fitted effect of over 55% in size
#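 Chicken DT40 Tdp1-/- cells complemented with human TDP1, 400 cells/well, exposed to compounds plus 20 nM camptothecin for at least 48 h at 37 C; viability read as ATP content by CellTiter-Glo luminescence.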
# TDP1 cell noCPT – qHTS for Inhibitors of human tyrosyl-DNA phosphodiesterase 1 (TDP1): qHTS in cells in absence of CPT; DT40 Tdp1-/- hTDP1 cells, no CPT, ATP luminescence, 48 h; Potency, µM (top dose mostly 46.2 µM), for the others: at the top dose activity change, negative = growth inhibition, most hits filed as inhibitors; hit rate 15% among 420,000; further: potency means the concentration at half of the fitted maximal effect; nearly all actives have a fitted effect of over 55% in size
#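 Growth kinetics read by CellTiter-Glo luminescence after ≥48 hr at 37 °C. Cells: DT40 Tdp1-/- stably carrying human TDP1, 400 per well, compound exposure in the absence of CPT (DMSO vehicle).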
# HT1080NT lethal – kills 2HG-producing HT-1080-NT fibrosarcoma cells. Potency, µM (doses to about 46.1 µM), inactives show at the top dose activity, negative = less viability, actives largely listed as cytotoxic. AID 686970. hit rate 1.6% among 360,000. HT-1080-NT fibrosarcoma viability, CellTiter-Glo ATP luminescence, 48 h;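 further: NT is the 2HG producing partner of a matched IDH1 knockdown line; potency means the concentration at half of the fitted maximal effect; 0% = DMSO-treated cells and -100% = media-only wells without cells; nearly all actives have a fitted effect of over 55% in size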
#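 A 48-hour cytotoxicity screen used HT-1080-NT cells plated 2 hours before compound delivery. ATP-based CellTiter-Glo luminescence measured viability, normalized to DMSO and no-cell controls.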
# Numbers without * were called inactive; i = inactive; ? = inconclusive; . = no result shown; [ ] = dose if it differs, or a comment. Unless noted, the call rests on the fitted dose curve; in most records, active means well fitted curve in the direction sought with a large enough effect; inconclusive means small, poorly fitted or top-dose-only effect, or another doubt; inactive means no such curve, though single readings can be large; an effect the other way counts as inactive or inconclusive. Unless noted, on the % scale 0 is the no-effect control and ±100 the full control effect.
SMILES,IL1B secr inh,HT1080 IDH1KD tx,TDP1 cell CPT,TDP1 cell noCPT,HT1080NT lethal
O=C1CCc2cc(OCCCCc3nnnn3C3CCCCC3)ccc2N1,-7,0%,?,16µM*,1%
COCCNc1nc(-c2ccccc2)nc2ccccc12,-9,-12%,3%,?,-26%
COCc1ccc(CN2CCCC(CCC(=O)NCc3cccc(OC)c3)C2)o1 (stereo not given),1,0%,3%,-7%,0%
CC(=O)Nc1cccc(NC(=O)NC2CC(=O)N(c3ccc4c(c3)OCCO4)C2)c1 (stereo not given),-2,0%,-7%,-1%,-3%
Cc1ccc(C(=O)N(C)CCOc2ccccc2)cc1S(=O)(=O)N1CCOCC1,0,16%,?,?,9%
Cc1ccc(S(=O)(=O)N2C[C@@H]3[C@H]4CC[C@H](C4)[C@@H]3[C@@H](C)[C@H]2C#N)cc1,18,3%,21µM*,?,5%
Cc1cccc(C(O)c2cnc(C)n2Cc2ccccc2)c1 (stereo not given),19,-21%,?,18µM*,-2%
Cc1ccc(CN2CCN(Cc3nc4ccccc4nc3C)CC2CCO)cc1 (stereo not given),0,-2%,?,-22%,3%
Oc1c(Cl)cc(Cl)cc1CNc1nccs1,25,-14%,-1%,-9%,-19%
COc1ccc(C)cc1NC(=O)CSc1ccc(-c2ccccn2)nn1,i,?,?,21µM*,-14%
N#Cc1ccc(CSc2nnc(-c3ccccc3)n2Cc2ccco2)cc1,-28,?,?,29µM*,-9%
Cc1ccccc1NNC(N)=S,?,0%,21µM*,23µM*,0%
CCCCOC(=O)c1ccc(NC(=O)c2cc3c(=O)n4cccc(C)c4nc3s2)cc1,.,.,6%,-7%,.
CC(=O)N1CCC[C@H]1C(=O)NCC1Cc2cc(-c3cccc(OC(F)(F)F)c3)ccc2O1 (stereo not given in full),.,.,?,16µM*,.
CCOC(=O)c1ccc(NS(=O)(=O)c2cc(-c3onc(C)c3C)ccc2C)cc1,.,.,-23%,?,.
COc1ccc(-c2nc3cnc(N4CCN(C)CC4)nc3n(CCC#N)c2=O)cc1,.,.,-24%,23µM*,.
Cc1ccc(Cl)c2sc(N3CCN(C(=O)C4CC4)CC3)nc12,.,.,-6%,?,.
COc1ccc(C(=O)NC(C)c2cccnc2)cc1S(=O)(=O)N(C)Cc1ccccc1 (stereo not given),-5,0%,-18%,?,3%
Cc1ncsc1CCC(=O)N1CCCC(c2nc(-c3ccncc3)ncc2-c2ccccc2)C1 (stereo not given),.,.,9%[9.04 µM],21µM*,.
Cc1ccc(C(=O)Nc2ncc(Cc3ccccc3)s2)o1,0,.,-23%,-10%,.
O=c1oc2cc(Br)ccc2n1CSC1=NCCS1,-65*,8%[9.24 µM],21µM*,18µM*,-21%
Cc1cccc(C)c1Nc1sc(C(=O)c2ccccc2)c(N)c1S(=O)(=O)c1ccccc1,.,.,4.6µM*,3.7µM*,.
Cc1nc(-c2cnn(-c3ccccc3)c2)c2cc(C)oc2n1,-16,-8%,?,18µM*,-9%
Cc1ccc(-c2nn3c(C)nnc3s2)cc1NC(=O)c1ccc(Br)o1,14,5%,?,-21%,5%
COCCNc1nc(NCCOC)c2sc(-c3ccccc3)cc2n1,.,-4%,26µM*,26µM*,-11%
SMILES,IL1B secr inh,HT1080 IDH1KD tx,TDP1 cell CPT,TDP1 cell noCPT,HT1080NT lethal
O=C(Nc1cccc(C2=NCCN2)c1)Nc1cccc(C2=NCCN2)c1,?,-21%,9.2µM*,7.3µM*,-3%
CCCCn1c(=O)[nH]c(=O)c2c1nc(-c1ccc(OCCC)c(OCC)c1)n2CCOC,34,-17%,4%,?,-6%
CCN(C1CCS(=O)(=O)C1)S(=O)(=O)c1ccc(OC)c(OC)c1 (stereo not given),4,1%,0%,13%,0%
O=C(CCCn1c(=S)[nH]c2ccsc2c1=O)Nc1ccc2c(c1)OCCO2,8,0%,8%,-4%,1%
CS(=O)(=O)c1ccccc1-c1nc(-c2ccc(C(F)(F)F)cc2)no1,?,-3%,?,16µM*,-5%
Cc1onc(-c2ccccc2Cl)c1C(=O)NCc1nc(-c2ccccc2)no1,-12,-8%,9.2µM*,9.2µM*,-6%
CC1CCN(C(=O)Cn2nnc(-c3ccc(C(C)C)cc3)n2)CC1,24,-1%,16µM*,?,4%
CC(C)c1ccc(/C=c2\sc3n(c2=O)C(N)=C(C#N)C(c2ccc(C(C)C)cc2)C=3C(N)=O)cc1 (stereo not given),30,-21%,5.8µM*,7.3µM*,-15%
CCOc1ccccc1N(C)S(=O)(=O)c1ccc2c(c1)CC(C)N2C(=O)C1CC1 (stereo not given),-4,15µM*,23µM*,16µM*,?
CCOc1ccc(NS(=O)(=O)c2ccc(C(=O)N(C)CC(=O)Nc3ccc(OC)cc3)cc2)cc1,36,-15%,13µM*,?,-2%
CNc1ccc(/C=C2\COc3ccccc3C2=O)cc1[N+](=O)[O-],2,15%,?,12µM*,10%
O=c1cc(-c2ccc([N+](=O)[O-])cc2)c2ccc(O)cc2o1,-7,?,?,-25%,?
NC(=O)c1nsc(C(=O)N(c2cccc(O)c2)C(C(=O)NC2CCCC2)c2ccc(Cl)cc2)c1N (stereo not given),-1,-4%,4%,?,-10%
CC(=O)OC1CC(C)(C)N(OC(=O)c2ccc(N)cc2)C(C)(C)C1,24,11%,?,-20%,18%
Cc1nn2c(N3CCN(C4CCCC4)CC3)cc(C(C)(C)C)nc2c1-c1ccccc1,7,1%,-15%,-9%,11%
Cc1nc(SCC(=O)NC2CC2)c2c(C)c(C)sc2n1,4,-4%,?,?,-5%
COC(=O)c1c(OCC2CCCN(C)C2)cc(=O)n2c1CCN(Cc1ccc(OC)c(O)c1)CC2 (stereo not given),.,.,20%,-21%,.
